{"source": "PubChem BioAssay (NCATS)", "note": "Records with an inconclusive call do not appear. Unmarked numbers belong to inactive results. Activity calls are given as the source filed them. Calls come from the whole dose curve; as a rule, active = well fitted curve in either direction with a large enough effect (not every such curve was filed as active); inconclusive = small, poorly fitted or top-dose-only effect, or another doubt; inactive = flat fitted curve, though single readings scatter. % is set by controls: 0 for no effect and ±100 for the full control effect."}
{"biological_target": "Mitogen-activated protein kinase 10 (Mus musculus) (UniProt Q61831)", "assay": "JNK3 AlphaScreen Assay (AID 530);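 note: kinase came from lysate of stimulated human HepG2 cells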", "conditions": "JNK3 lysate, c-Jun phosphorylation; series mostly up to 57.1 µM; activity change, negative = inhibition: at the top concentration", "from_the_text": "NIH Chemical Genomics Center [NCGC]\nNIH Molecular Libraries Screening Centers Network [MLSCN]\nThe c-jun N-terminal kinase (JNK) family are serine/threonine protein kinases that phosphorylate c-jun, a component of the transcription factor […] (AP-1). JNK kinases are members of the mitogen-activated protein kinase family including the extracellular regulated kinases and p38 kinases. Three JNK genes (JNK 1, 2, and 3) have been identified in humans so far. JNK1 and JNK2 have a broad distribution and JNK3 is primarily found in neuronal tissues and cardiac myocytes.\nJNK3 has been under consideration as a target for the treatment of neurodegenerative disorders. […] JNK pathway is also involved in pathological process in a mouse model of Parkinson's disease (Xia et al., 2001).\nGiven these potential tissue distributions and links to neuroprotection, JNK3 inhibitors should provide useful investigational tools to study the role of this kinase in several diseases including, arthritis, stroke, myocardial infarction, ischemic injury and Parkinson's disease.\nA homogeneous AlphaScreen is developed to measure the activity of JNK3. AlphaScreen is a two bead-based proximity-dependent chemical energy transfer luminescent assay platform. The phosphorylation of a biotinylated c-jun substrate by JNK3 can be detected with an antibody raised against phosphorylated c-jun. This process brings streptavidin donor beads and Protein-A acceptor beads to within a proximity range of <200 nm, and subsequently lead a chemical luminescent reaction upon exciting donor beads with 680 nm laser excitation light. Inhibition of JNK3 activity by small molecules and subsequent decrease in the antibody binding to biotinylated c-jun could attenuate or abolish this chemical luminescent reaction.\nYang DD, Kuan CY, Whitmarsh AJ, Rincon M, Zheng TS, Davis RJ, Rakic P and Flavell RA (1997) Absence of excitotoxicity-induced apoptosis in the hippocampus of mice lacking the Jnk3 gene. Nature 389:865-870. [PMID: 9349820]\nHerdegen T, Claret FX, Kallunki T, Martin-Villalba A, Winter C, Hunter T, and Karin M (1998) Lasting N-terminal phosphorylation of c-Jun and activation of c-Jun N-terminal kinases after neuronal injury. J.Neurosci. 18:5124-5135. [PMID: 9651196]\nXia XG, Harding T, Weller M, Bieneman A, Uney JB and Schulz JB (2001) Gene transfer of the JNK interacting protein-1 protects dopaminergic neurons in the MPTP model of Parkinson's disease. Proc.Natl.Acad.Sci.U.S.A. 98:10433-10438.\nNCGC Assay Protocol Summary:\nGST-cJun (1-79) (Stratagene, La Jolla CA, #205145) was biotnylated by PerkinElmer (PerkinElmer-BioSignalInc. Montreal, Canada) and was detectable by the streptavidin Donor beads. Anti-(phospho)cJun (Ser73) antibody was from UpState (Charlottesvilles, VA, #06-659). JNK3-containing lysates were generated from HepG2 cells and pre-activated by interleukin1-beta and tumor necrosis factor alpha. All reagents were stored at -20 C before using. Phosphorylated biotinylated-GST-cJun was recognized by Anti-(phospho)cJun (Ser73) antibody and this process brings acceptor and donor beads together. Therefore JNK3 phosphorylation of cJun can be measured by Alpha reading by EnVision (PerkinElmer, Boston, MA).\nThe composition of kinase buffer was (in mM) 20 tris- HCl (pH 7.6) 10 MgCl2, 1 DTT, and 0.1 Na3VO4 and 0.01% Tween-20. Beads were diluted in detection buffer containing (in mM) 20 tris-HCl (pH 7.7), 20 NaCl and 80 EDTA and 0.3% BSA. The assay was performed at room temperature. All compounds were screened as titrations from 0.6 nM to 46 uM final concentration. The assay was performed in 1536-well format (white solid bottom and untreated) as follows:\nSequence,Parameter,Value,Description\n1,Reagent,3 uL,Biotin-GST-cJun, Anti-(phospho)cJun and pre-activated JNK3-containing lysates\n2,Compound,23 nL,Final concentration was 0.6nM to 46uM\n3,Time,15 minutes,Room Temperature\n4,Reagent,1 uL,ATP final concentration 10uM\n6,Reagent,0.5 uL,2ng/well bead mixture\n[…]"}
{"compound": "N#CC(C#N)=C(N)/C(C#N)=C/c1ccc(O)cc1", "activity change, negative = inhibition": "19.1%"}
{"compound": "O=C(O)/C(=C/c1c(C(=O)O)[nH]c2cc(Cl)cc(Cl)c12)c1ccccc1", "activity change, negative = inhibition": "30.9%"}
{"compound": "CN1CCN(c2nc3cc(C(F)(F)F)ccc3n3cccc23)CC1", "activity change, negative = inhibition": "7.25%"}
{"compound": "[Li+]", "activity change, negative = inhibition": "-25%"}
{"compound": "NCCCNCCCCNCCCN", "outcome": "inactive"}
{"compound": "Oc1ccc(Cn2cc[nH]c2=S)cc1", "activity change, negative = inhibition": "3.26%"}
{"compound": "N[C@@H](CS(=O)O)C(=O)O", "activity change, negative = inhibition": "-16.4%"}
{"compound": "COc1ccc(C(=O)NCc2cccnc2)cc1C(=O)NCc1cccnc1", "outcome": "inactive"}
{"compound": "N#C/C(=C\\c1ccc(O)c(O)c1)C(=O)NCCc1ccccc1", "activity change, negative = inhibition": "-13.6%"}
{"compound": "NCCCCN=C(N)N", "activity change, negative = inhibition": "15.2%"}
{"compound": "CCCCCCCCCCCCCCC[C@H](O)[C@H](N)CO", "activity change, negative = inhibition": "4.13%"}
{"compound": "CC[N+](CC)(CC)CC(=O)Nc1c(C)cccc1C", "outcome": "inactive"}
{"compound": "COc1ccccc1N1CCN(CCCCN2C(=O)c3ccccc3C2=O)CC1", "outcome": "inactive"}
{"compound": "COC(=O)[C@H](NC(=O)c1cc(-c2ccccc2)nc2ccccc12)c1ccccc1", "activity change, negative = inhibition": "13.3%"}
{"compound": "Oc1cc(O)c2c(c1)O[C@H](c1ccc(O)c(O)c1)[C@@H](O)C2", "activity change, negative = inhibition": "15.4%"}
{"compound": "CC(N)=O", "activity change, negative = inhibition": "-0.0892%"}
{"compound": "NC(=Nc1ccccc1)NC(=O)c1nc(Cl)c(N)nc1N", "activity change, negative = inhibition": "19.3%"}
{"compound": "CC[C@@H]1Cc2cc(O)ccc2C2=C1c1ccc(O)cc1C[C@H]2CC", "activity change, negative = inhibition": "15.9%"}
{"compound": "CC(=O)NNC(=O)N1Cc2ccccc2Oc2ccc(Cl)cc21", "outcome": "inactive"}
{"compound": "Cc1cccc(C(=O)NCN2CCN(c3ccccc3C#N)CC2)c1", "outcome": "inactive"}
{"compound": "O=[N+]([O-])c1cccc2cn[nH]c12", "outcome": "inactive"}
{"compound": "O=C(O)c1cc(=O)cc(C(=O)O)[nH]1", "activity change, negative = inhibition": "-4.71%"}
{"compound": "COc1ccc(CCN(C)CCc2ccc(OC)c(OC)c2)cc1OC", "outcome": "inactive"}
{"compound": "C[C@H](O)C(=O)C1=Nc2c(nc(N)[nH]c2=O)NC1", "activity change, negative = inhibition": "29.1%"}
{"compound": "COc1ccc(-c2ccc(N)[n+](CCCC(=O)O)n2)cc1", "outcome": "inactive"}
{"compound": "N[C@@H](Cc1c[nH]c2ccccc12)C(=O)O", "activity change, negative = inhibition": "3.35%"}
{"compound": "C/C(=C\\c1ccc(C(=O)O)cc1)c1ccc2c(c1)C(C)(C)CCC2(C)C", "outcome": "inactive"}
{"compound": "O=c1[nH]c2ccccc2c2ccccc12", "activity change, negative = inhibition": "-7.12%"}
{"compound": "O=c1onc2n1-c1cc(Br)ccc1OC2", "activity change, negative = inhibition": "-15.2%"}
{"compound": "O=C(N[C@@H](Cc1ccccc1)C(=O)CCl)OCc1ccccc1", "activity change, negative = inhibition": "-1.12%"}
{"compound": "CN1CCc2cc(Cl)c(O)cc2[C@@H](c2ccccc2)C1", "activity change, negative = inhibition": "-13.7%"}
{"compound": "O=C(O)Cc1ccc(O)c(O)c1", "activity change, negative = inhibition": "28.9%"}
{"compound": "C#CCn1c(=O)c2c(ncn2C)n(C)c1=O", "activity change, negative = inhibition": "5.19%"}
{"compound": "C[C@](Cc1ccc(O)c(O)c1)(NN)C(=O)O", "activity change, negative = inhibition": "14.3%"}
{"compound": "O=S(=O)(c1cccc2c(Cl)cccc12)N1CCCNCC1", "outcome": "inactive"}
{"compound": "COc1ccccc1N1CCN(CCCNc2c(C)c(=O)n(C)c(=O)n2C)CC1", "activity change, negative = inhibition": "-14.5%"}
{"compound": "NC1(C(=O)O)CCCCC1", "activity change, negative = inhibition": "-6.54%"}
{"compound": "CCCn1c(=O)c(C)cn2nc(N)nc12", "activity change, negative = inhibition": "-14.6%"}
{"compound": "Cn1c(=O)c2[nH]c(-c3ccc(S(=O)(=O)O)cc3)nc2n(C)c1=O", "activity change, negative = inhibition": "2.13%"}
{"compound": "O=c1[nH]c(=S)[nH]c(-c2ccccc2)c1Cc1c(O)ccc2ccccc12", "activity change, negative = inhibition": "0.827% [at 11.4 µM]"}
